# High-throughput results as filed in PubChem BioAssay.
# PAX8 inh HTS: inhibitors of PAX8-driven TPO luciferase reporter, primary screen, RMG-I cells, single concentration | SteadyGlo, 24 h | inhibition, % at 12.6 µM | hit rate 1.2% among 360,000 | AID 652154, 2013;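 active = mean replicate inhibition at least 60% with every replicate also reaching 60%; inconclusive = only one of the two criteria is met; inactive = mean below 60% and not all replicates reaching 60%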;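 also: luciferase light reporting Pax8 driven TPO promoter activity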
# EWS-Fli inh: EWS/Fli-driven NR0B1 reporter inhibitors, primary screen, A673 cells, NR0B1 luciferase, luminescence, MLPCN library; viability-normalised; inhibition, % at 12.6 µM; hit rate 0.67% among 350,000;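 active = mean inhibition of at least 50% after viability correction, with every replicate also passing that limit; inconclusive = mean reaches 50% but only one of two replicates passes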;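 also: firefly luciferase signal divided by Alamar Blue viability fluorescence both relative to DMSO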
# LMP1 NFkB inh: EBV LMP1-driven NF-kappaB luciferase reporter inhibitors, primary screen, cell-based, luminescence, single point | hit rate 0.69% among 350,000 | LMP1-induced NF-kappaB luciferase reporter cells | inhibition, % at 12.5 µM; in the data active = inhibition above about 41%; inconclusive = no clear call, values can overlap the other calls
# MITF TRPM1 inh: inhibitors of MITF-dependent TRPM1 promoter reporter, primary screen, cell-based, SK-MEL-5, single point, luciferase. SK-MEL-5 TRPM1 promoter luciferase, 24 h. inhibition, % at 12.5 µM. hit rate 0.83% among 330,000;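 active = mean inhibition across replicates of 60% or more, whatever share of single replicates reaches that level; inconclusive = some that reach 60%, reason not given; inactive = mean inhibition across replicates below 60%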
# LGR2 antag: inhibitors of bursicon-induced LGR2 CRE-luciferase signal, primary screen, cell-based, HEK293, CRE-luciferase reporter, bursicon stimulation; Drosophila bursicon receptor LGR2 (rickets); bursicon-stimulated, 4 h; inhibition, % at 9.99 µM; hit rate 0.35% among 380,000;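 active = drop in luminescence signal, shown as inhibition above about 50% in the replicate tests, limit read from the data, passing the limit was not always enough; inconclusive = probably only some replicates passing the limit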;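 also: agonist challenge used bursicon conditioned medium at about half maximal strength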
# Shn3 inh set2: reduction of Shn3 3'UTR firefly luciferase signal, primary screen, Schnurri-3 inhibitor project, cell-based, Clone20 osteoblasts, set 2 | Clone20 osteoblast Shn3 3'UTR firefly luciferase, 24 h | inhibition, % at 12.5 µM | hit rate 0.52% among 360,000 | AID 588674, 2011;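 active = mean inhibition of at least 75% with every replicate also reaching 75%; inconclusive = mean inhibition at least 75% but some replicate below; inactive = mean inhibition below 75%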
# A number is an active result; n = inactive; u = inconclusive; x = no result shown; ! = not active in a repeat. Only some compounds are listed: those with a hit (about 2.2% of all), similar ones and a draw of the others.
SMILES,PAX8 inh HTS,EWS-Fli inh,LMP1 NFkB inh,MITF TRPM1 inh,LGR2 antag,Shn3 inh set2
CCOC(=O)CNC(=O)CSc1nnc(NC(=O)c2ccc(C)cc2)s1,n,n,55.4,n,72.7,n
O=C(C1CCC1)N1CCCCN2[C@@H](CO)[C@@H](c3ccc(-c4ccncc4)cc3)[C@@H]2C1,n,n,x,x,n,x
Cc1cc(C(=O)N/N=C/c2ccc(Cl)c([N+](=O)[O-])c2)c(C)n1-c1ccc(F)cc1,n,n,n,63,n,n
CCOC(=O)Cn1c(=O)c2c(nc3n2CCCCN3c2ccc(C)cc2)n(C)c1=O,n,x,n,n,x,n
c1ccc(-c2cn3c4c(sc3n2)CCCC4)cc1,n,54,50,n,74,n
CN(C)CCCNC(=O)[C@H]1[C@H](CO)[C@H]2Cn3c(cccc3=O)[C@H]2N1C(=O)Nc1ccccc1,n,n,x,x,n,x
O=C1c2cccnc2C(=O)N1Cc1ccc(F)cc1S(=O)(=O)NCc1ccco1,n,n,72,n,n,n
CN1C(=O)c2cc(NS(=O)(=O)c3ccc(Cl)cc3)ccc2OC[C@H]2O[C@@H](CC(=O)N3CCc4ccccc4C3)CC[C@H]21,n,n,x,x,n,x
N#C[C@H]1[C@H](c2ccccc2C2=CCCCC2)[C@@H](CO)N1S(=O)(=O)c1cccc(F)c1,x,n,x,x,n,x
CCCN(C)C[C@@H]1Oc2ncc(-c3cccnc3)cc2C(=O)N([C@@H](C)CO)C[C@@H]1C,x,n,x,x,n,x
CC1=C(C)CC(C(=O)N2CCN(Cc3ccccc3)CC2)C(C(=O)O)C1 (configuration not stated),n,x,65,n,x,n
CN1CCN(C2=C(Cl)C(=O)c3ccccc3C2=O)CC1,n,n,n,100,72,n
COc1cccc(-c2ccc3c(c2)[C@@H]2[C@@H](CCN2C(=O)NC2CCCCC2)[C@H](CO)N3C)c1,86,n,x,x,n,x
O=C(O)C[C@H]1C[C@@H]2c3cc(NC(=O)Nc4ccccc4)ccc3O[C@@H]2[C@H](CO)O1,n,n,x,x,n,x
O=C(NCCC1=CCCCC1)C1CCC(CNc2nc(=S)[nH]c3ccccc23)CC1 (configuration not stated),n,n,n,64,n,n
COCCOC(=O)N1C(=O)[C@@]2(c3cc(C#CC4(O)CCCCCC4)ccc31)[C@H](c1ccccc1OCCO)N1[C@H](c3ccccc3)[C@H](c3ccccc3)OC(=O)[C@H]1[C@@H]2C(=O)N1CCc2cc(OC)c(OC)cc2C1,x,n,x,x,x,x
CCOC(=O)N1CCN(c2c(NCc3ccc(Cl)cc3)c(=O)c2=O)CC1,n,52,n,n,n,n
COc1ccccc1-c1cc2nc(-c3ccccc3)cc(N3CCN(C(=O)c4ccoc4)CC3)n2n1,67,n,n,x,n,n
CC1(C(=O)NCCc2ccccc2)Cc2c(-c3ccc4c(c3)OCO4)ccnc2O1 (configuration not stated),n,58,x,x,n,n
O=C(c1ccc2c(c1)OCO2)N1C[C@@H]2N[C@H](C1)C2c1ccc(-c2cccnc2)cc1 (some centres not stated),n,64!,x,x,n,x
Cn1cc(/C=N/n2cnc3sc4c(c3c2=O)CCCC4)c2ccccc21,n,x,n,n,x,n
COc1ncnc2c1NC(=O)CS2,x,x,82,n,n,n
CCCc1cc(=O)oc2cc(C)cc(OCC(=O)Nc3ccccn3)c12,n,n,n,n,n,n
COc1ccc(/C=C2/SC(=S)N(CCCC(=O)Nc3ccc(O)cc3)C2=O)cc1,n,n,n,n,n,n
Nc1c(C(=O)N2CCOCC2)sc2nc3c(cc12)CCC3,n,n,n,n,n,n
SMILES,PAX8 inh HTS,EWS-Fli inh,LMP1 NFkB inh,MITF TRPM1 inh,LGR2 antag,Shn3 inh set2
Cc1cc(C(=O)Cn2cnc3cc(F)ccc3c2=O)c(C)n1C1CC1,n,n,n,n,n,93
COc1ccc(CCC(C)NC2CCCCCCC2)cc1 (configuration not stated),n,n,n,n,n,n
CNC(=O)C[C@@H]1CC[C@@H]2[C@H](COC[C@H](O)CN2Cc2ccncc2)O1,n,n,x,x,n,x
CC(=O)Oc1ccccc1C(=O)OCO/N=[N+](\[O-])N1CCCC1,n,n,x,x,x,x
C[C@H]1CN([C@@H](C)CO)C(=O)c2cc(C#CCN(C)C)cnc2O[C@@H]1CN(C)C(=O)NC1CCCCC1,n,n,x,x,n,x
COc1cc(OC)cc(-c2oc(=O)c3cc(OC)c(OC)cc3c2C(F)(F)F)c1,n,n,n,70,n,n
O=C(C[C@H]1C=C[C@H](NC(=O)Nc2cc(F)ccc2F)[C@H](CO)O1)Nc1ccc(-c2ccccc2)cc1,x,n,x,x,n,x
COc1ccc(CNC(=O)C[C@@H]2C[C@H]3c4cc(NS(C)(=O)=O)ccc4O[C@H]3[C@H](CO)O2)cc1,x,n,x,x,n,x
C[C@@H]1CN([C@H](C)CO)C(=O)Cc2cc(NC(=O)Cn3cnnn3)ccc2O[C@H]1CN(C)CC1CC1,x,n,x,x,n,x
CC(C)c1cccc(-c2ccc3c(c2)S(=O)(=O)c2cccc(C(=O)NCc4ccccc4Cl)c2C3=O)c1,x,x,n,82,x,n
COc1ccc(CNCCC(c2ccc(OC(C)C)cc2)c2ccccc2OC)cc1 (configuration not stated),68.3,n,n,n,n,96.5
Oc1ccc2ccccc2c1C=NNc1ccccn1,n,n,58,n,n,n
CC(C)(C)c1ccc(SC2=C[C@@]3(O)CC[C@@H](O)[C@@](Sc4ccc(C(C)(C)C)cc4)(C2=O)[C@H]3O)cc1,85,n,x,x,n,x
C[C@@H]1CCCCO[C@H](CN(C)S(=O)(=O)c2ccccc2)[C@H](C)CN([C@@H](C)CO)C(=O)c2cc(NC(=O)Nc3ccc(C(F)(F)F)cc3)ccc2O1,64.0,n,x,x,n,x
NC(=S)NN=Cc1cc(-c2cccc(N)c2)ccn1,94,n,n,x,n,n
O=C(C[C@H]1CC[C@@H]2[C@H](COC[C@@H](O)CN2Cc2ccccc2)O1)NCCCN1CCOCC1,n,n,x,x,n,x
Cc1cc(C)c(C#N)c(SCc2nnc(-c3ccccc3[N+](=O)[O-])o2)n1,n,n,n,n,n,n
COCC#Cc1ccc([C@H]2[C@@H](CO)N3C(=O)CN(C(=O)c4ccncc4)C[C@H]23)cc1,n,n,x,x,n,x
CC1=C(CC(=O)O)c2cc(F)ccc2C1=Cc1ccc(S(C)(=O)=O)cc1,n,n,83.5,n,n,n
Cc1ccc(N(C)S(=O)(=O)c2cc(-c3cnc(C4CC4)o3)ccc2C)cc1,n,n,n,n,n,n
CCCCC#Cc1ccc2c(c1)COc1c3ccccc3nn1-2,n,n,n,n,x,n
COc1ccc(C(=O)Nn2c(SCC(=O)N3CCC(C)CC3)nc3ccccc3c2=O)cc1,n,x,70,n,x,n
O=C(C1CC1)N1CC2(C1)[C@H](c1ccccc1)[C@@H](CO)N2Cc1nccs1,n,n,x,x,n,x
C[C@@H]1CN([C@H](C)CO)C(=O)Cc2cc(NC(=O)CCCCCC(=O)Nc3ccccc3N)ccc2O[C@@H]1CN(C)Cc1ccc(C(F)(F)F)cc1,69,n,x,x,n,x
